# Source: ChEMBL document CHEMBL3988442, “University of Dundee, Small-Polar-MMV Screening Library” (2021)
# The whole screen tested about 53,000 compounds, of which about 900 (1.7%) showed an effect of 50% or more. The sample holds strong results, similar compounds and a random draw of the others, so the mix is not that of the screen.
# Tested on: Mycobacterium tuberculosis
# Test: Cornell - Phenotypic assay to identify agents that inhibit growth of Mycobacterium tuberculosis
# Format: functional
# Design: scale not given: direction of the effect not stated beside the values
# Settings: 10 mM as filed; unlikely as a test dose
row,SMILES,Percent Effect
1,c1cc(-c2cscn2)cc(N2CCC(NCCc3cccs3)CC2)c1,60.71%
2,Cc1cc(C)n(CCCn2cncc2-c2ccc3c(c2)CC(C)N3C)n1.Cl (configuration not stated),63.97%
3,COC(=O)[C@H](CCSC)NC(=O)Cc1c(C)nn(-c2ccccc2)c1C,83.92%
4,Cn1cc(NC(=O)N2CCC(NS(C)(=O)=O)CC2)ccc1=O,73.41%
5,CCn1ccnc1CN(C)C(C(=O)O)c1ccc(C(C)(C)C#N)cc1 (configuration not stated),-8.491%
6,Cc1cc(C(C)(O)CNC(=O)c2ccc(Br)o2)c(C)o1 (configuration not stated),53.63%
7,CCN1CC(COC(=O)c2ccccc2Cl)CC1=O (configuration not stated),9.93%
8,CCCn1ncc(-c2ccnc(N[C@@H]3C[C@@H]4CC[C@H]3C4)n2)c1C,88.15%
9,CC1(CNC(=O)NCc2ccsc2)CCCS1 (configuration not stated),1.003%
10,Cc1cccc(CN2C[C@@H]3COC[C@]3(CNC(=O)C3CCC3)C2)c1.O=C(O)C(F)(F)F,0.1331%
11,Cc1ccc(N(C)C2CCCN(C(=O)Nc3ccc(F)cc3F)C2)cc1 (configuration not stated),17.1%
12,Cc1ccc(-c2nnc(CCC(=O)N3CCCC3c3ccc[nH]3)o2)cc1 (configuration not stated),45.95%
13,NC(=O)C(NC(=O)c1ccc(NC2CC2)nc1)c1ccccc1 (configuration not stated),-20.48%
14,NC1(c2nc(-c3cccs3)cc(=O)[nH]2)CCCCC1,-54.45%
15,COc1ccc(-n2ccc(CNCc3ccc(OC)c(O)c3)n2)cc1,31.15%
16,COc1ccccc1OC1CCN(c2nccc(N)n2)CC1,-15.16%
17,CCNc1nnc(CCn2nc(C)c(Br)c2C)s1,29.93%
18,Cc1nn(C)cc1C(=O)NCc1csc(C2CC2)n1,0.3942%
19,CC(C)CC(=O)N1CC(=O)N(Cc2ccco2)CC(O)C1 (configuration not stated),-16.35%
20,COc1ccccc1NC(=O)CC(C)NCCc1sc(C)nc1C (configuration not stated),109.1%
21,Cc1ccc(-c2noc(C3CCN3C(=O)c3ccc(=O)[nH]n3)n2)s1 (configuration not stated),58.13%
22,Cc1nnc(C2CCN(C(=O)c3ccc(-n4cccc4)cc3)CC2)s1,34.12%

row,SMILES,Percent Effect
1,COc1c(Br)c(C(=O)NC2CC2)nn1C,20.51%
2,Cc1cnn(CC2CCCCN2C(=O)c2ccc3nncn3c2)c1 (configuration not stated),-11.21%
3,Cc1cnn(CC2CCCCN2Cc2nc(N)c3ccccc3n2)c1 (configuration not stated),31.76%
4,Cc1nc(N2CCOCC2)nc2c1CCN(Cc1ccsc1)CC2.O=C(O)C(F)(F)F,27.7%
5,COc1ccc(CNC(=O)NC(C)(C(=O)O)c2ccco2)cc1F (configuration not stated),-25.47%
6,CCCN1CCCn2nc(CNS(=O)(=O)c3cccc(F)c3)cc2C1,-34.67%
7,CCCn1cc(Cl)c(C(=O)N2C[C@H]3C[C@H](OC)C[C@H]3C2)n1,4.304%
8,CNC(=O)CNCC1(O)CCCN(Cc2ccc(F)c(F)c2)C1=O (configuration not stated),-12.88%
9,CCSc1nnc(N(CCC#N)CCC#N)s1,19.26%
10,Cc1cc(NC2CCCN(Cc3ccc(F)cc3)C2)n2nc(C)cc2n1 (configuration not stated),55.74%
11,CCC(NC(=O)Nc1ccc(OC)c(C)c1)c1noc(C)n1 (configuration not stated),-4.83%
12,O=C(CCc1cc2n(n1)CCCNC2)NCCS(=O)(=O)N1CCCC1,-51.2%
13,Cc1ccc(NCc2cccc3cn[nH]c23)cc1OC1CCOC1 (configuration not stated),50.19%
14,CN(C)C(=O)C1(C)CN(Cc2cn(C)c3ccc(F)cc23)CCO1 (configuration not stated),20.08%
15,Cc1ccc(-c2nc(CCNCc3ccncc3)co2)cc1,55.33%
16,Cc1cc(N2CCCC2c2nnc3n2CCCCC3)nc(N)n1 (configuration not stated),-31.59%
17,CC1(C(N)=O)CN(S(=O)(=O)c2cccc(F)c2)CCO1 (configuration not stated),-8.727%
18,CC(=O)N[C@@H]1CN(C2CCN(c3cccc(Cl)c3)CC2)C[C@H]1C(C)C,62.82%
19,COc1ccccc1C1Cn2c(C)cnc2CN1Cc1ccc(C)nc1 (configuration not stated),-10.88%
20,CN(Cc1cc2cc(F)ccc2[nH]1)C(=O)C1CC(=O)N(C(C)(C)C)C1 (configuration not stated),23.39%
21,Cc1nccc(CN2Cc3nccn3CC2c2ccccc2)n1 (configuration not stated),-4.199%
22,Cc1cc(C2CCCN2CCCc2nc3ccccc3o2)on1 (configuration not stated),56.86%

row,SMILES,Percent Effect
1,CN(C)CCNC(=O)c1ccn(-c2ccc3ccccn23)n1.O=C(O)C(F)(F)F,12.93%
2,CSCCC1c2nc[nH]c2CCN1Cc1ccccc1C#N (configuration not stated),19.15%
3,c1cncc(CNCCc2cccs2)c1,34.29%
4,COc1cccc(C(=O)N2C[C@@H](c3ccccc3)[C@@H]3NCCCC[C@@H]32)c1,4.696%
5,COc1ccc(Cl)cc1-c1nc(N)nc(N)n1,-5.371%
6,Cn1cc(CNC2CCCOc3c(Cl)cccc32)cn1 (configuration not stated),11.42%
7,Cc1nc(CN2CCc3nc(N4CCCC4)nc(NC(C)C)c3C2)cs1,75.47%
8,CCOc1cccc(C2CC(=O)NCc3nc(N4CCCC4)sc32)c1 (configuration not stated),-20.96%
9,Fc1cccc(Nc2nc(N3CCCC3)nc3c2CNCC3)c1,102.5%
10,CC(C)(C)n1ncc2c(=O)[nH]c(N3CCN(CCO)CC3)nc21,21.4%
11,O=C(c1cc(COc2ccc3c(c2)OCO3)[nH]n1)N1CC=CC1CO (configuration not stated),46.2%
12,CCN(CC)S(=O)(=O)CC(=O)N1CCc2ccc(Cl)cc21,4.859%
13,Cc1ccccc1CNC(=O)CNc1ccc(OC2CCOC2)cc1 (configuration not stated),74.57%
14,Cc1cc2c(cc1Cl)C=CC1(CCN(CC(=O)N3CCCC3)CC1)O2,63.41%
15,CC(C)c1noc(C2CCN(C(=O)C3CCCO3)CC2)n1 (configuration not stated),4.846%
16,COCCN1C[C@@H](c2ccccc2)[C@@]2(CCN(CC(=O)N(C)C)C2=O)C1.O=C(O)C(F)(F)F,13.65%
17,CCNC(c1ccc(C)cc1)c1cccnc1 (configuration not stated),-8.954%
18,O=C(NC[C@@H]1CCCO1)c1cccnc1N1CCCC1c1ccccc1 (some centres not stated),4.902%
19,CC(C)OCCC(=O)NS(=O)(=O)N1CCOc2ccccc21,29.29%
20,Cn1cc(CN2CCC(c3ncc(Cl)cc3S(C)(=O)=O)CC2)cn1,39.28%
21,Cc1ccc(CN2CCN(CC3CC3)[C@@H]3CS(=O)(=O)C[C@@H]32)cc1C,21.5%
22,CC(C)N1CCOC(c2ccnc(N(C)C)n2)C1 (configuration not stated),50.07%

row,SMILES,Percent Effect
1,COC(=O)N1CC2(CCNCC2)c2cc(Cl)ccc21.Cl,26.9%
2,CCn1ccc(-c2cc(NCCCOc3cccc(C)c3)nc(C)n2)n1,27.92%
3,COc1cccc(CC(C)NC(=O)NCCNC(C)=O)c1 (configuration not stated),11.1%
4,Cc1noc(NC(=O)c2ccc(Br)o2)n1,16.32%
5,CCOc1ccc(NC(=O)N2CCC(n3cncn3)CC2)cc1Cl,-30.56%
6,N#Cc1ncn(CCC(=O)Nc2cc(Cl)ccc2Cl)n1,44.53%
7,CC(C)(C)c1n[nH]cc1CNC1CCC(OCC(F)(F)F)CC1.Cl (configuration not stated),-6.883%
8,O=C(O)c1sccc1Oc1ccc(NC(=O)C2CC2)cc1,55.89%
9,CC(C)CN1Cc2nc(N)ncc2C1=O,0.3963%
10,Cc1ccc(CN(CCN(C)C)Cc2c(C)nc3sccn23)o1.O=C(O)CC(O)(CC(=O)O)C(=O)O,26.14%
11,O=C(O)C(F)(F)F.O=C([C@H]1CC[C@@H]2[C@@H](CCN2C2CCOCC2)O1)N1CCOCC1,0.461%
12,COC(=O)N1CCC(Nc2ccc(C#N)c(Cl)c2)C1 (configuration not stated),66.83%
13,O=c1c2cc3c(cc2nnn1Cc1cccc(F)c1)OCCO3,-9.384%
14,COc1ccc(C(=O)N2CC(=O)N(C3CCC3)CC(O)C2)cc1OC (configuration not stated),-13.29%
15,Cc1nc(CN2CCO[C@@H]3CN(C(=O)CC4CC4)CC[C@@H]3C2)cs1,21.81%
16,CCc1ccc(CN(C)C(=O)C(c2ccccc2F)N(C)C)nc1 (configuration not stated),0.2159%
17,COc1ccc(C2CC(=O)Nc3nc(N4CCOCC4)sc32)c(OC)c1 (configuration not stated),45.08%
18,CCOCC(O)CN1CCN(C(=O)c2ccncc2)CC1 (configuration not stated),18.36%
19,CC(=O)NC1CCN(C(=O)Nc2cccc(C(F)(F)F)c2)CC1,20.69%
20,COc1ncc(CN2C[C@@H]3CC[C@@](O)(c4ccc(C)cn4)[C@@H]3C2)cn1.O=C(O)CC(O)(CC(=O)O)C(=O)O,-1.54%
21,CCC(Nc1ccc(CCN2CCOCC2)cc1)C(N)=O (configuration not stated),-19.51%
22,NC(=O)C1CCCN(c2ccc(CNC(=O)c3cnsn3)cc2)C1 (configuration not stated),-38.73%

row,SMILES,Percent Effect
1,Cc1nccc(-c2cccc(NCC(=O)N3CCOCC3)c2)n1,9.914%
2,Cc1nc(C)n(CC2CCCN(Cc3ccc4c(c3)OCCO4)C2)n1 (configuration not stated),7.597%
3,CC(C)c1nc(C2CCCN2CCc2ccccn2)no1 (configuration not stated),-3.374%
4,Cc1cccc(CN2CCC(C3Nc4ccccc4S(=O)(=O)N3)CC2)n1 (configuration not stated),-13.88%
5,C[C@@H]1CN(c2nc3c(cc2C(N)=O)CCC3)CC[C@@]1(O)C1CCC1,6.158%
6,CCCC(=O)N(CCCN1CCOCC1)c1nc2c(C)c(C)ccc2s1.Cl,69.7%
7,COCc1cccc(NCc2cccnc2)c1,-54.85%
8,CNc1oc(COc2ccc3c(c2)OCO3)nc1C#N,-5.351%
9,Cc1noc(C)c1CN1CCO[C@H]2CNC[C@H]21.Cl.Cl,71.41%
10,CCN(CC)C(=O)CSc1nnc(CCNC(=O)OC(C)(C)C)o1,-12.06%
11,CN(C)C1Cc2ccccc2N(S(=O)(=O)c2ccc(C#N)cc2)C1 (configuration not stated),12.67%
12,Cc1csc(N2CCN(Cc3cccnc3)CC2C)n1 (configuration not stated),17.54%
13,Cc1cc(NCc2cccc(C#N)c2)ccc1Br,50.78%
14,O=C(CN1CCOCC1)Nc1ccc(C(F)(F)F)cc1Cl,-3.484%
15,Cc1ccc(S(=O)(=O)c2ncccc2CN2CCCC2)cc1,-5.255%
16,Nc1nccc(C2CN(Cc3ccc(-c4ccccc4C(=O)O)o3)C2)n1,40.18%
17,CN(C1CCCCC1)S(=O)(=O)N1CCN(Cc2ccon2)CC1,27.01%
18,CC(Nc1ccc(Br)cc1)c1nc(C2CC2)no1 (configuration not stated),54.33%
19,NC(=O)CN(Cc1ccc(Br)cc1)C(=O)c1ccccn1,-15.26%
